According to PubChem BioAssay (NCI):
About 83,000 compounds went through this panel and 20% of them were active in at least one assay; those are over-represented in the sample as a whole.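 Note: values are percent growth. 100 is the growth of untreated cells, values between 100 and 0 indicate rising inhibition; between -100 and 0 indicates cell death.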 Calls of active or inactive are those of the source. The calls were made as follows: active = growth percent below 10; inactive = the rest.

How the values were obtained:
Experiment in all cases: NCI-60 one-dose screen, 48 h (100 = growth as untreated, 0 = no growth, -100 = all killed)
Settings in all cases: 10 µM unless noted
DU-145 prostate = test system: DU-145 prostate
MALME-3M melanoma = test system: MALME-3M melanoma
MDA-MB-231 breast = test system: MDA-MB-231 breast
RXF 393 renal = test system: RXF 393 renal
SF-268 CNS = test system: SF-268 CNS
SF-295 CNS = test system: SF-295 CNS
SF-539 CNS = test system: SF-539 CNS
UACC-257 melanoma = test system: UACC-257 melanoma
M14 melanoma = test system: M14 melanoma
HCT-15 colon = test system: HCT-15 colon
HT29 colon = test system: HT29 colon
SNB-75 CNS = test system: SNB-75 CNS
U251 CNS = test system: U251 CNS
PC-3 prostate = test system: PC-3 prostate
SK-MEL-5 melanoma = test system: SK-MEL-5 melanoma
UACC-62 melanoma = test system: UACC-62 melanoma
LOX IMVI melanoma = test system: LOX IMVI melanoma
SK-MEL-28 melanoma = test system: SK-MEL-28 melanoma
SNB-19 CNS = test system: SNB-19 CNS

Measured: growth

CCn1cc(/C=C2\Oc3cc(OCC#N)ccc3C2=O)c2cc(OC)ccc21
inactive: DU-145 prostate 20.4% | MALME-3M melanoma 93.4% | MDA-MB-231 breast 45.2% | SF-268 CNS 55.9% | SF-295 CNS 16.7% | UACC-257 melanoma 65.1% | M14 melanoma 22.8% | HCT-15 colon 21.5% | SNB-75 CNS 19.1% | U251 CNS 24.2% | PC-3 prostate 16.7% | SK-MEL-5 melanoma 24.6% | UACC-62 melanoma 44.6% | LOX IMVI melanoma 33.1% | SK-MEL-28 melanoma 70.5%
active: RXF 393 renal -11.3% | SF-539 CNS 3.56% | HT29 colon 5.44%

C=C1C(=O)O[C@H]2[C@H]1CC/C(COC(=O)c1cccc3ccccc13)=C\CC[C@@]1(C)O[C@@H]21
inactive: SF-295 CNS 47.8% | SNB-75 CNS 29% | SNB-19 CNS 10.5%
active: DU-145 prostate -95.1% | MALME-3M melanoma -74.5% | MDA-MB-231 breast -67.7% | RXF 393 renal -89.6% | SF-268 CNS -66.4% | SF-539 CNS -93.1% | UACC-257 melanoma -13.9% | M14 melanoma -58.7% | HCT-15 colon -46.9% | HT29 colon -84.2% | U251 CNS -83.7% | PC-3 prostate -70.9% | SK-MEL-5 melanoma -89% | UACC-62 melanoma -76.9% | LOX IMVI melanoma -92.2% | SK-MEL-28 melanoma -56.7%

Clc1ccc2c(NCCNc3nc(Cl)nc4ccccc34)ccnc2c1
active: DU-145 prostate -3.33% | MALME-3M melanoma -87.3% | MDA-MB-231 breast -87.8% | RXF 393 renal -77.2% | SF-268 CNS -58.1% | SF-295 CNS -76.7% | SF-539 CNS -84% | M14 melanoma -89.1% | HCT-15 colon -67.5% | HT29 colon -91.5% | SNB-75 CNS -93.1% | SNB-19 CNS -49.9% | U251 CNS -92.1% | PC-3 prostate -45.7% | SK-MEL-5 melanoma -99.2% | UACC-62 melanoma -89.6% | LOX IMVI melanoma -89.4% | SK-MEL-28 melanoma -78.7%
inactive: UACC-257 melanoma 91.1%

CC(=O)c1cc2c(c(O)c1C)C(=O)C(=O)c1c(O)cccc1-2
active: DU-145 prostate -94.8% | MALME-3M melanoma -83.1% | MDA-MB-231 breast -79.3% | RXF 393 renal -90.2% | SF-268 CNS -45.8% | SF-295 CNS -82.5% | SF-539 CNS -98.3% | UACC-257 melanoma -95.7% | M14 melanoma -87.7% | HCT-15 colon -61.3% | HT29 colon -15.5% | SNB-75 CNS -98.2% | SNB-19 CNS -85.9% | U251 CNS -94.5% | SK-MEL-5 melanoma -97.9% | UACC-62 melanoma -71.6% | LOX IMVI melanoma -49.2% | SK-MEL-28 melanoma -87.2%

O=C(Nc1ccc(Cl)c(Cl)c1)Nc1ccc(Cl)c([N+](=O)[O-])c1
inactive: DU-145 prostate 18% | SF-268 CNS 14.1% | SNB-19 CNS 15.1% | SK-MEL-28 melanoma 12.8%
active: MALME-3M melanoma -12.3% | MDA-MB-231 breast -62.6% | RXF 393 renal -11.8% | SF-295 CNS -26.6% | SF-539 CNS 8.74% | UACC-257 melanoma -8.5% | M14 melanoma 0.455% | HCT-15 colon 5.16% | HT29 colon 2.02% | U251 CNS 6.28% | PC-3 prostate -0.546% | SK-MEL-5 melanoma -90.2% | UACC-62 melanoma 9.51% | LOX IMVI melanoma -19%

FC(F)(F)c1cn(CC2CNC2)c2ncnc(Cl)c12
inactive: DU-145 prostate 108% | MALME-3M melanoma 122% | MDA-MB-231 breast 100% | RXF 393 renal 112% | SF-268 CNS 99.2% | SF-295 CNS 100% | SF-539 CNS 109% | UACC-257 melanoma 85.6% | M14 melanoma 109% | HCT-15 colon 104% | HT29 colon 92.2% | SNB-75 CNS 109% | SNB-19 CNS 99.9% | U251 CNS 105% | PC-3 prostate 110% | SK-MEL-5 melanoma 99.5% | UACC-62 melanoma 102% | LOX IMVI melanoma 102% | SK-MEL-28 melanoma 104%

O=C(CNc1cccnc1)Nc1ccc(C(=O)/C=C/c2ccc(Cl)cc2)cc1
inactive: DU-145 prostate 103% | MALME-3M melanoma 89.3% | MDA-MB-231 breast 77% | RXF 393 renal 98.8% | SF-268 CNS 91.4% | SF-295 CNS 93.9% | SF-539 CNS 99.6% | UACC-257 melanoma 105% | M14 melanoma 88.4% | HCT-15 colon 88.6% | HT29 colon 90% | SNB-75 CNS 87.8% | SNB-19 CNS 101% | U251 CNS 82.1% | PC-3 prostate 89.4% | SK-MEL-5 melanoma 91.1% | UACC-62 melanoma 84.9% | LOX IMVI melanoma 86% | SK-MEL-28 melanoma 96.4%

O=[N+]([O-])c1ccc(NS(=O)(=O)c2cc(Cl)ccc2Cl)c2ccccc12
inactive: DU-145 prostate 73% | MALME-3M melanoma 43.2% | MDA-MB-231 breast 71% | RXF 393 renal 42.6% | SF-268 CNS 47.9% | SF-295 CNS 37.7% | SF-539 CNS 44.9% | UACC-257 melanoma 33.7% | M14 melanoma 45.4% | HCT-15 colon 54.2% | HT29 colon 59.4% | SNB-75 CNS 60.6% | SNB-19 CNS 60.1% | U251 CNS 67.1% | PC-3 prostate 54.7% | SK-MEL-5 melanoma 14% | UACC-62 melanoma 17.1% | LOX IMVI melanoma 56.4% | SK-MEL-28 melanoma 35.4%

O=C(Cn1c2ccccc2c2ccncc21)N/N=C/c1c[nH]c2ccccc12
inactive: DU-145 prostate 53.5% | MALME-3M melanoma 43.7% | MDA-MB-231 breast 19.6% | RXF 393 renal 49.2% | SF-268 CNS 71.4% | SF-295 CNS 87.5% | SF-539 CNS 86.4% | UACC-257 melanoma 88.3% | M14 melanoma 68.2% | HCT-15 colon 93.4% | HT29 colon 44.2% | SNB-19 CNS 53.4% | U251 CNS 19.7% | UACC-62 melanoma 21.2% | LOX IMVI melanoma 33.3% | SK-MEL-28 melanoma 56.5%
active: SK-MEL-5 melanoma 4.85%

CCCCCn1ncc(-c2c(O)c(O)cc3c(O)c(-c4c(C)cc5c(-c6cnn(CCCCC)n6)c(O)c(O)cc5c4O)c(C)cc23)n1
active: RXF 393 renal -4.68% | SF-268 CNS 5.18% | SF-539 CNS 3.31% | M14 melanoma -20.8% | HT29 colon -20.9% | U251 CNS -33.3% | PC-3 prostate -25.3% | SK-MEL-5 melanoma -49.2% | UACC-62 melanoma -11.8% | LOX IMVI melanoma -40.7%
inactive: DU-145 prostate 22.9% | MALME-3M melanoma 27% | MDA-MB-231 breast 32.9% | SF-295 CNS 10% | UACC-257 melanoma 16.2% | HCT-15 colon 14% | SNB-19 CNS 22% | SK-MEL-28 melanoma 25.9%

COc1ccccc1S(=O)(=O)Nc1ccc2c3c(cc(-c4ccoc4)nc13)C(=O)N2C
inactive: DU-145 prostate 86.5% | MALME-3M melanoma 71.3% | MDA-MB-231 breast 62.8% | RXF 393 renal 85.3% | SF-268 CNS 84.1% | SF-295 CNS 56.9% | SF-539 CNS 63.2% | UACC-257 melanoma 58.7% | M14 melanoma 53.1% | HCT-15 colon 66.6% | HT29 colon 43.8% | SNB-75 CNS 16.6% | SNB-19 CNS 75.9% | U251 CNS 77.9% | PC-3 prostate 66.9% | SK-MEL-5 melanoma 56.6% | UACC-62 melanoma 38.3% | LOX IMVI melanoma 51.9% | SK-MEL-28 melanoma 75.6%

CN(C)c1ccc2cc(-c3nc4ccccc4s3)c(N)nc2c1
inactive: DU-145 prostate 40.8% | MALME-3M melanoma 83.4% | MDA-MB-231 breast 70.7% | RXF 393 renal 83.5% | SF-268 CNS 58.7% | SF-295 CNS 22.3% | SF-539 CNS 34% | UACC-257 melanoma 93.9% | M14 melanoma 50.9% | HCT-15 colon 41% | HT29 colon 23.9% | SNB-75 CNS 63.9% | U251 CNS 33.2% | PC-3 prostate 20.2% | SK-MEL-5 melanoma 58.7% | UACC-62 melanoma 95.5% | LOX IMVI melanoma 85.3% | SK-MEL-28 melanoma 98.3%
